The campaign covered roughly 370,000 compounds. About 2,600 (0.7%) were called active. The full list was thinned out, with actives kept by preference. Values without a mark were called inactive.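 Rule for the calls: active = inhibition above a per-plate cutoff, mean inhibition of test wells between control levels plus 3 SD (cut at about 38% in these data); inactive = the rest.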

For the test, the target named is COUP transcription factor 2 (Homo sapiens) (UniProt P24468). The experiment in a line: NR2F2 transcriptional activity inhibitors, primary screen, cell-based, luciferase reporter, HEK293T, luminescence (AID 686940).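 Note: cells cotransfected with COUP-TFII expression vector driving the NGFI-A reporter; 0% = median of COUP-TF2 test wells and 100% = reporter-only cells.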 Particulars: HEK293T NGFI-A luciferase reporter, at 8.6 µM, active compounds read high. For orientation: In a reporter assay the amount or activity of a reporter protein is the signal.
COUP transcription factor 2 (Homo sapiens), sequence (P24468 whole entry, looked up): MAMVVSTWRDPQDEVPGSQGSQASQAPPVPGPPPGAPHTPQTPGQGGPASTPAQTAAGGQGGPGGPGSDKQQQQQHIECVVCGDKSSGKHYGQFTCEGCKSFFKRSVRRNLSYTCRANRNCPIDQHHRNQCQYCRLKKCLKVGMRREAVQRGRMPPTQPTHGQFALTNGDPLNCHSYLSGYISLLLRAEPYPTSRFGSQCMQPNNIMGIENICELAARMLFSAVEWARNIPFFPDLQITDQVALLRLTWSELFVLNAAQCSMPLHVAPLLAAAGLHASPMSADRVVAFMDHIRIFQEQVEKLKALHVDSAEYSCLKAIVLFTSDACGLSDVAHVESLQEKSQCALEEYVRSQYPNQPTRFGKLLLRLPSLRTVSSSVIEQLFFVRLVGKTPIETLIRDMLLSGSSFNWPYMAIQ
The inhibition is the drop in the measured response relative to a control, in per cent. With `C=CCN1[C@H](CC(C)C)COc2cccc(N3CCCC3)c2S1(=O)=O`, the inhibition was 14.6%.
As to `COc1cccc(/C=C2\CC3(OC(C)=O)CCCN2C3)c1` (stereo not given), the inhibition was -14.3%.
Take `COC(=O)C1CN(CC(C)C)CCS(=O)(=O)N1Cc1ccc(C)cc1` (stereo not given): the inhibition was 0.94%.
On to `O=C(Nc1ccccc1C(=O)N1CCOCC1)c1ccc(CSc2ccccc2)cc1`, for which the inhibition was 6.62%.
For `Cn1nccc1C(=O)NC1CCCc2c1cnn2-c1ccccc1F` (stereo not given) the value was 63.7% (active); for `O=C(NC1CCCCN(Cc2ccc(Cl)cc2)C1=O)c1ccc(Br)cc1` (stereo not given), 12.4%.
As for `COC(=O)C[C@H]1CC[C@H]2[C@H](COc3ccc(NC(=O)C4CC4)cc3C(=O)N2C)O1`, the inhibition was -12.2%.
As for `COc1cccc(-c2cc3nc(NCc4ccccc4OC)n(C)c(=O)c3s2)c1`, the inhibition is -9.04%.
The value for `C=CCC1(CC=C)CCCN1C(=O)c1cc(COc2ccc(-n3cncn3)cc2)on1` was 53% (active); that for `COc1ccc(C(=O)NC2CC(C)(C)Cc3c2cnn3-c2ccccc2)c(OC)c1` (stereo not given) was -0.91%.
For `CCCC[C@H](C(=O)N(CC)c1ccccc1)[C@@H](O)c1ccc2ccccc2c1` the value was -0.42%; for `N#CCC[C@H]1CC[C@]2(CCCN(Cc3ccc(Cl)cc3)C2)O1`, 1.96%; for `CCOC(=O)N1CCN(C(=O)C2CCN(c3ncnc4c3sc3cccc(F)c34)CC2)CC1`, 46.1% (active).
Turning to `COc1cccc(CNc2nc(NCc3ccccc3OC)nc3ccsc23)c1`, the inhibition is 39.1% (active).
Consider `COc1ccc(NS(=O)(=O)c2ccc(NC(=O)c3ccc(N(C)S(C)(=O)=O)cc3)cc2)cc1`, for which the inhibition was 60.6% (active).
The value for `COc1ccccc1CCNC(=O)C1CCN(c2nc(C)cc(C)n2)CC1` was 1.51%; that for `CCOC(=O)C1=C(N)N2C(=O)C(C)SC2=C(C(=O)OCC)C1c1cc(OC)c(OC)c(OC)c1` (stereo not given) was -10.4%.
For `O=S(=O)(c1ccc2c(c1)OCCCO2)N1CCN(S(=O)(=O)c2c(F)cccc2F)CC1` the value was 9.89%; for `O=C(c1ccncc1)N1CC[C@H]2[C@H](CCCN2Cc2ccc(F)cc2)C1`, -20.6%; for `c1ccc(Cc2ccc(OCCn3ccnc3)cc2)cc1`, 54.5% (active).
As to `COC(=O)[C@]12C[C@H](CC(=O)NCc3ccccc3)C(=O)N(CCc3ccc(OC)c(OC)c3)C1=C[C@H](C(C)(C)C)O[C@@H]2C`, the inhibition was 10.6%.
In the case of `CCOC(=O)c1cc(C(=O)Nc2ccc(S(=O)(=O)Nc3ccc(OC)cc3)cc2)nn1C`, the inhibition is 8.95%.
`CCCOc1ccc(Cc2c(Cl)nc(SC)nc2NC)cc1`: the inhibition was 46.9% (active).
For the compound `CCOc1ccc(Oc2c(Cl)cnn(-c3ccc(C)cc3)c2=O)cc1`, the inhibition is 7.75%.
In the case of `CCOC(=O)[C@]12CCCCC/C=C\1N(Cc1ccc(OC)cc1)C(=O)[C@H]2CC(=O)NCCCN1CCCC1=O`, the inhibition was 1.89%.
With `O=C1CCC2(CCC(c3ccc(Cl)cc3)CC2)N1CCO` (stereo not given), the inhibition was 20.9%.
For the compound `C=CCN(Cc1ccc2c(c1)OCO2)C(C#CC1CC1)C(C)(C)C` (stereo not given), the inhibition is 9.73%.
The value for `Cc1ccc(-n2c(SCC(=O)Nc3cccc4ccccc34)nnc2-c2ccco2)cc1` was 6.67%; that for `CC(=O)O[C@@]1(C(C)=O)CCC2[C@H]3C=C(C)C4=CC(=O)CC[C@@]4(C)C3CC[C@]21C` (stereo not given in full) was 3.66%.
For `Cc1ccccc1OCC(=O)Nc1ccc(N2CCN(C(=O)C(C)C)CC2)c(Cl)c1` the value was 40.9% (active); for `c1coc(CCNc2ncnc3ccc(-c4ccc5c(c4)OCO5)cc23)c1`, -3.64%.
Regarding `O=C(CSc1nc2c(c(=O)[nH]1)CCCC2)N1CCCCC1`, the inhibition was -26.3%.
In the case of `CCOC(=O)[C@]12CCCC=C1N(Cc1ccc(OC)cc1)C(=O)[C@@H]2CC(=O)NCc1cccs1`, the inhibition is 6.16%.
For `CC(=O)Nc1cccc(NC(=O)c2ccc3c(c2)CCN3S(C)(=O)=O)c1` the value was -21%; for `CCn1ccnc1CN(C)C(=O)c1cc(COc2ccc(Cl)cc2OC)on1`, -30.8%.
For `CCOC(=O)C1(Cc2ccccc2)CCN(Cc2cn(C(C)=O)c3ccccc23)CC1` the value was 19.5%; for `CCCOC(=O)c1[nH]c2c(c1C)C(=O)CC(c1cc(OC)c(OC)c(OC)c1)C2` (stereo not given), 62.1% (active); for `CCSc1nsc(NC(=O)Nc2cccc(C(C)=O)c2)n1`, 17.5%.
`O=C(C1CCN(S(=O)(=O)c2cccs2)CC1)N1CCCCCC1`: the inhibition was -11.4%.
Turning to `Cc1ccc(CNC(=O)Nc2nnc([C@H]3C[C@H](O)[C@@H](CO)O3)s2)cc1`, the inhibition was 46.9% (active).
For the compound `CC(=O)C1(C(=O)Nc2nccs2)CC(c2ccccc2C(F)(F)F)=NO1` (stereo not given), the inhibition is -12.3%.
The value for `CCCCCCN1CCS(=O)(=O)N(Cc2ccc(C(F)(F)F)cc2)C(C(=O)OC)C1` (stereo not given) was 1.89%; that for `O=C(CCS(=O)(=O)c1ccccc1)Nc1ccc(Cl)c(Cl)c1` was -30.7%; that for `COC(=O)C[C@@H]1CC[C@@H]2[C@@H](COc3ccc(NC(=O)Nc4ccc(F)c(F)c4)cc3C(=O)N2C)O1` was 4.71%.
For the compound `O=C(CN1C(=O)c2ccccc2S1(=O)=O)N1CCc2ccccc21`, the inhibition was 57.8% (active).
With `CC(C)CNc1cccc2c1S(=O)(=O)N(Cc1cn(Cc3ccc(Cl)cc3)nn1)Cc1ccccc1O2`, the inhibition is 5.91%.
Consider `Cc1ccc(NC(=O)c2ccc(S(=O)(=O)NCC3CCCO3)cc2)cc1C` (stereo not given), for which the inhibition is -13.5%.
On to `CCCOc1ccc(Oc2c(Cl)cnn(Cc3cccc4ccccc34)c2=O)cc1`, for which the inhibition was 3.48%.
As for `CN(CCO)c1cccc2c1S(=O)(=O)N(Cc1cn(Cc3ccc(C(F)(F)F)cc3)nn1)Cc1ccccc1O2`, the inhibition was -35.7%.
For the compound `CCCC1CCC2(CCCN2CCOC(=O)NCc2ccccc2)CC1` (stereo not given), the inhibition is -2.03%.
In the case of `CCOC(=O)c1csc(NC(=O)C2CCCN(S(=O)(=O)c3ccc(Cl)s3)C2)n1` (stereo not given), the inhibition was 22.3%.
For `O=[N+]([O-])c1ccc(N2CCN(c3ccc(F)cc3)CC2)cn1` the value was -9.2%; for `COc1ccc2c(c1)c(=Cc1ccc(N(C)C)cc1)c1cc(-c3ccccc3)[n+](C)n12`, 76.4% (active); for `CC(=O)c1c(C)oc2ccc(NS(=O)(=O)c3ccccc3)cc12`, 21.9%.
In the case of `Cc1ccc(NC(=O)c2cc(C)nn2-c2ccccc2)c(C)c1`, the inhibition is -0.68%.
The value for `CC(C)N1CCCCC(NC(=O)c2ccc3ccccc3c2)C1=O` (stereo not given) was -8.52%; that for `c1ccc(-c2cnc(CN3CCN(c4ccccc4)CC3)o2)cc1` was -25.5%; that for `C[C@H]1CCC/C=C/C(=O)c2c(O)cc(O)cc2CC(=O)O1` was 38.3% (active).
In the case of `Cc1cccc(C(=O)Nc2c(-c3ccc(F)cc3)nc3ncccn23)c1`, the inhibition is -5.63%.
Regarding `CC(C)N1CCCCC(NC(=O)C(C)(C)C)C1=O` (stereo not given), the inhibition is 0.07%.
In the case of `O=C(NCCc1c[nH]c2ccccc12)OCc1cn(-c2c(F)cccc2F)nn1`, the inhibition was -1.45%.
`Cc1ccsc1C(=O)OCC(=O)c1cc(C)n(CC2CCCO2)c1C` (stereo not given): the inhibition is 87.1% (active).
`O=C(c1cc(C(=O)N2CCN(c3ccc(F)cc3)CC2)cc([N+](=O)[O-])c1)N1CCN(c2ccc(F)cc2)CC1`: the inhibition was 58.1% (active).
As to `C=C(C)C1CC23C(=O)C4(C(=O)c5ccccc5)C[C@@]5(C)CCC(CC2C1(C)C)(C4=O)C35OC` (stereo not given in full), the inhibition was -4.41%.
As for `CCOC(=O)C1(Cc2cccc(OC)c2)CCN(Cc2csc(C(C)=O)c2)CC1`, the inhibition was -6.31%.
For the compound `Cc1ccc(C)c(S(=O)(=O)N2CCN(c3ncnc4sccc34)CC2)c1`, the inhibition is 61.2% (active).
In the case of `Fc1ccc2nc(COCc3nc4ccc(F)cc4[nH]3)[nH]c2c1`, the inhibition is -29.3%.
Turning to `Cc1ccc(C(=O)N(Cc2ccccn2)CC2CCCO2)cc1` (stereo not given), the inhibition is -9.77%.
For `Cc1cc(NS(=O)(=O)c2ccc(NC(=O)CSc3nnc(-c4ccc(C(C)(C)C)cc4)n3Cc3ccco3)cc2)nc(C)n1` the value was 1.48%; for `CCN(CC)C(=O)CC[C@H]1CC[C@]2(CCCN(Cc3ccc(Cl)cc3)C2)O1`, -15.6%; for `N#C[C@]1(S(=O)(=O)c2ccccc2)C[C@@H]2ON=C(c3cccc(Br)c3)[C@@H]2C1`, 52.9% (active).
As to `O=C(CSc1nc2ccccc2s1)NN=Cc1ccc(O)cc1O`, the inhibition is -18.2%.
For `COc1ccc(C(=O)Nc2cc(S(=O)(=O)N3CCCC3)ccc2Cl)cc1` the value was 1.63%; for `CCN1/C(=C\c2ccc3ccccc3[n+]2CC)Sc2cc(C)ccc21`, 73% (active).
As to `COc1cccc(CNC(=O)C2CCCN(c3nc4ccccc4o3)C2)c1OC` (stereo not given), the inhibition was -7.71%.
As to `COc1ccccc1C(=O)CSc1nnc(-c2ccccn2)n1-c1ccccc1`, the inhibition is 9.59%.
On to `COC(CNC(=O)[C@H](Cc1ccccc1)NC1(C(=O)NC2CCCCC2)CCCCC1)OC`, for which the inhibition is -36.3%.
With `O=C(NCCC1=CCCCC1)C1CCN(S(=O)(=O)c2ccc(Cl)s2)CC1`, the inhibition was 8.27%.
In the case of `COc1cccc(Cn2cc(COC(=O)Nc3ccc(F)cc3)nn2)c1`, the inhibition was -23.7%.
For the compound `COC(=O)[C@]12C[C@H](CC(=O)NCCCN3CCCC3=O)C(=O)N(CCc3ccc(OC)c(OC)c3)C1=C[C@H](COCc1ccccc1)O[C@@H]2C`, the inhibition is -3.72%.
For `CCCNC(=O)c1ccccc1NC(=O)CSCc1ccc(OC)cc1` the value was 10.2%; for `COCC(=O)N[C@@H]1C[C@@H]2O[C@@H](CO)CC[C@@H]2O[C@@H]1CCc1ccc(-c2ccccc2)cc1`, 1.52%; for `CCCc1ccc(-c2csc(NC(=O)Cc3cccs3)n2)cc1`, 42.5% (active).
On to `COc1ccc(-c2nn(C)c(=O)c3ccccc23)cc1NC(=O)COc1ccccc1`, for which the inhibition was -20.3%.
For `Cc1ccc(-c2nc3c(C)cc(Br)cn3c2Cc2ccccc2)cc1` the value was -5.6%; for `CN(C(N)=NC(=O)/C=C/c1ccccc1)C(C#Cc1ccccc1)Cc1ccccc1` (stereo not given), 4.75%; for `COc1cccc(N2CCN(CC(=O)N(C)Cc3ccc(F)cc3)CC2)c1`, 1.56%.
For `Cc1ccc(C2=CCN(C)C(=O)N2c2ccc(Cl)cc2)cc1` the value was -1.56%; for `COC(=O)C[C@@H]1CC[C@H]2[C@@H](COc3ccc(NS(=O)(=O)CC(F)(F)F)cc3C(=O)N2C)O1`, -17.9%.
As to `CC(C)(C)OC(=O)NCc1cc(F)ccc1/C=C/S(=O)(=O)NCCc1ccccc1`, the inhibition is 9.33%.

The record behind these values is PubChem BioAssay AID686940 (The Scripps Research Institute Molecular Screening Center, 2013).
